Results from PubChem BioAssay AID1159580 (chemical genetic matrix, 2015).
Screen size: about 5,500 compounds; about 2,000 (36%) were called active. Not shown: some 18% with an inconclusive outcome. Cut-off read from the data, not from the text of the source: active = normalized growth mostly below about 0.91 (no sharp cut-off); inconclusive = no clear call, values can overlap the other calls; inactive = mostly above about 0.92. This is one part of the list.

Experiment: chemical genetic growth profiling, strain panel (AID 1159580);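 note: tested at 20 µM; growth read once vehicle control cultures reached saturation at 30 °C; 1 = growth at the plate median or of vehicle wells; lower values mean less growth of the strain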
Conditions: growth OD

Measured: normalized growth

CC1(C)C(=O)[C@@H]2C[C@@]3(O)C4=CC(=O)O[C@@H](c5ccoc5)[C@]4(C)CCC3[C@@](C)(C2=O)[C@H]1CC(=O)O (some centres not stated)
inactive: S. cerevisiae deletion strains, locus YJR066W, strain TOR1, hits give low values 0.941 | S. cerevisiae deletion strains, locus YKL009W, strain mrt4, hits give low values 0.998 | S. cerevisiae deletion strains, locus YKL068W, hits give low values 1 | S. cerevisiae deletion strains, locus YKL085W, strain MDH1 (second series), hits give low values 0.99 | S. cerevisiae deletion strains, locus YKL085W, strain MDH1, hits give low values 0.99 | S. cerevisiae deletion strains, locus YKL160W, strain elf1, hits give low values 1.01 | S. cerevisiae deletion strains, locus YKR001C, strain vps1, hits give low values 0.992 | S. cerevisiae deletion strains, locus YKR026C, strain gcn3, hits give low values 1.01 | S. cerevisiae deletion strains, locus YKR091W, strain srl3, hits give low values 1 | S. cerevisiae deletion strains, locus YLL001W, strain dnm1, hits give low values 1.01 | S. cerevisiae deletion strains, locus YLL026W, hits give low values 1.01 | S. cerevisiae deletion strains, locus YLL041C, strain sdh2, hits give low values 1.01 | S. cerevisiae deletion strains, locus YLR027C, strain aat2, hits give low values 1.01 | S. cerevisiae deletion strains, locus YLR039C, strain RIC1, hits give low values 1.1 | S. cerevisiae deletion strains, locus YLR058C, strain SHM2, hits give low values 1.01 | S. cerevisiae deletion strains, locus YLR102C, strain apc9, hits give low values 0.997 | S. cerevisiae deletion strains, locus YLR113W, strain HOG1, hits give low values 0.986 | S. cerevisiae deletion strains, locus YLR221C, strain rsa3, hits give low values 1.01 | S. cerevisiae deletion strains, locus YLR258W, strain gsy2, hits give low values 0.996 | S. cerevisiae deletion strains, locus YLR262C, strain YPT6 (second series), hits give low values 1.01 | S. cerevisiae deletion strains, locus YLR262C, strain YPT6, hits give low values 1.08 | S. cerevisiae deletion strains, locus YLR268W, strain sec22, hits give low values 1 | S. cerevisiae deletion strains, locus YLR320W, strain mms22, hits give low values 0.995 | S. cerevisiae deletion strains, locus YLR330W, strain CHS5, hits give low values 1 | S. cerevisiae deletion strains, locus YLR342W, strain FKS1, hits give low values 0.997 | S. cerevisiae deletion strains, locus YLR357W, strain rsc2, hits give low values 1 | S. cerevisiae deletion strains, locus YLR370C, strain arc18, hits give low values 1.01 | S. cerevisiae deletion strains, locus YLR371W, strain rom2, hits give low values 1.01 | S. cerevisiae deletion strains, locus YLR384C, strain iki3, hits give low values 0.992 | S. cerevisiae deletion strains, locus YLR418C, strain cdc73, hits give low values 1 | S. cerevisiae deletion strains, locus YML016C, strain PPZ1, hits give low values 1 | S. cerevisiae deletion strains, locus YML032C, strain rad52, hits give low values 0.983 | S. cerevisiae deletion strains, locus YML120C, strain ndi1, hits give low values 1.02 | S. cerevisiae deletion strains, locus YML124C, strain tub3, hits give low values 1 | S. cerevisiae deletion strains, locus YMR058W, strain fet3, hits give low values 1.02 | S. cerevisiae deletion strains, locus YMR078C, strain ctf18, hits give low values 0.985 | S. cerevisiae deletion strains, locus YMR125W, strain sto1, hits give low values 0.997 | S. cerevisiae deletion strains, locus YMR129W, hits give low values 1 | S. cerevisiae deletion strains, locus YMR205C, strain PFK2, hits give low values 0.999 | S. cerevisiae deletion strains, locus YMR223W, strain ubp8, hits give low values 0.99 | S. cerevisiae deletion strains, locus YMR231W, strain pep5, hits give low values 0.976 | S. cerevisiae deletion strains, locus YMR263W, strain SAP30, hits give low values 1.02 | S. cerevisiae deletion strains, locus YMR307W, strain GAS1, hits give low values 1.06 | S. cerevisiae deletion strains, locus YNL067W, strain RPL9B, hits give low values 1 | S. cerevisiae deletion strains, locus YNL071W, strain lat1, hits give low values 1.01 | S. cerevisiae deletion strains, locus YNL128W, strain TEP1, hits give low values 1.02 | S. cerevisiae deletion strains, locus YNL183C, strain NPR1, hits give low values 0.946 | S. cerevisiae deletion strains, locus YNL209W, strain ssb2, hits give low values 1.03 | S. cerevisiae deletion strains, locus YNL233W, strain BNI4, hits give low values 1.02 | S. cerevisiae deletion strains, locus YNL248C, strain rpa49, hits give low values 1.02 | S. cerevisiae deletion strains, locus YNL250W, strain rad50, hits give low values 1 | S. cerevisiae deletion strains, locus YNL271C, strain bni1, hits give low values 1 | S. cerevisiae deletion strains, locus YNL298W, strain CLA4, hits give low values 0.977 | S. cerevisiae deletion strains, locus YNL307C, strain MCK1, hits give low values 0.99 | S. cerevisiae deletion strains, locus YNL322C, strain KRE1 (second series), hits give low values 0.999 | S. cerevisiae deletion strains, locus YNR049C, strain mso1, hits give low values 0.999 | S. cerevisiae deletion strains, locus YNR052C, strain pop2, hits give low values 0.984 | S. cerevisiae deletion strains, locus YOL006C, strain TOP1, hits give low values 1.09 | S. cerevisiae deletion strains, locus YOL012C, strain htz1 0.886 | S. cerevisiae deletion strains, locus YOL147C, strain pex11, hits give low values 0.995 | S. cerevisiae deletion strains, locus YOR001W, strain rrp6, hits give low values 1.03 | S. cerevisiae deletion strains, locus YOR061W, strain CKA2, hits give low values 1.01 | S. cerevisiae deletion strains, locus YOR069W, strain VPS5, hits give low values 1.01 | S. cerevisiae deletion strains, locus YOR070C, strain gyp1, hits give low values 1.01 | S. cerevisiae deletion strains, locus YOR080W, strain dia2, hits give low values 1 | S. cerevisiae deletion strains, locus YOR083W, strain WHI5, hits give low values 1 | S. cerevisiae deletion strains, locus YOR106W, strain vam3, hits give low values 1.01 | S. cerevisiae deletion strains, locus YOR136W, strain idh2, hits give low values 0.989 | S. cerevisiae deletion strains, locus YOR144C, strain elg1, hits give low values 0.989 | S. cerevisiae deletion strains, locus YOR184W, strain ser1, hits give low values 1.01 | S. cerevisiae deletion strains, locus YOR231W, strain MKK1, hits give low values 0.998 | S. cerevisiae deletion strains, locus YOR265W, strain rbl2, hits give low values 1.02 | S. cerevisiae deletion strains, locus YOR270C, strain vph1, hits give low values 1.06 | S. cerevisiae deletion strains, locus YOR290C, strain snf2, hits give low values 1.01 | S. cerevisiae deletion strains, locus YOR316C, strain cot1, hits give low values 0.994 | S. cerevisiae deletion strains, locus YPL051W, strain arl3, hits give low values 1.05 | S. cerevisiae deletion strains, locus YPL078C, strain atp4, hits give low values 1.01 | S. cerevisiae deletion strains, locus YPL106C, strain sse1, hits give low values 1.04 | S. cerevisiae deletion strains, locus YPL240C, strain hsp82, hits give low values 1.01 | S. cerevisiae deletion strains, locus YPL241C, strain CIN2, hits give low values 1.01 | S. cerevisiae deletion strains, locus YPL256C, strain CLN2, hits give low values 0.984 | S. cerevisiae deletion strains, locus YPR119W, strain clb2, hits give low values 0.991 | S. cerevisiae deletion strains, locus YPR141C, strain kar3, hits give low values 1.01 | S. cerevisiae deletion strains, locus YPR163C, strain tif3, hits give low values 0.99 | S. cerevisiae deletion strains, locus YPR167C, strain met16, hits give low values 1 | S. cerevisiae deletion strains, strain wtn01, hits give low values 1.01 | S. cerevisiae strains, strain wild type, hits give low values 1.01
